Among the data in PubChem BioAssay AID2732 (Emory University Molecular Libraries Screening Center, 2010) are inhibition values, retold here.

Where “and” joins values, the source holds several entries; their conditions need not be identical. Equal entries are not always repeated. Screen size: about 220,000 compounds; about 8,200 (3.7%) were called active.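 The calls were made as follows: active = compounds that reduced the stress-induced luciferase reporter signal by more than about 70% of percent inhibition (limit read from the data); inactive = the rest.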 The entries come from a sample that favours actives as a whole.

The experiment in a line: blockers of ER-stress CHOP reporter expression – cell-based, unfolded protein response, luciferase reporter, primary screen (AID 2732).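 Also: 0% = tunicamycin plus vehicle and 100% = wells without tunicamycin.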 Particulars: CHO-K1 CHOP-promoter luciferase, tunicamycin-induced, 15-18 h; at 10 µM; active compounds read high.
Regarding `Cc1cc(NCc2cccnc2)no1`, the inhibition was 3.98% (inactive). For `CCC1C(C#N)=C(SC)NC2=C1C(=O)CC(C)(C)C2` (stereo unspecified), the inhibition is 73.6% (active).

With `COc1ccc(/C=N/NS(=O)(=O)c2ccc(NC(C)=O)cc2)cc1`, the inhibition was 1.32% (inactive). The value for `O=C(O)CSCC(=O)Nc1cccc(C(F)(F)F)c1` was -3.97% (inactive); that for `O=C(Cc1ccc(Cl)c(Cl)c1)Nc1ccc(SC(F)F)cc1` was 88% (active). For the compound `CCCCOc1ccc(-c2ncc(C(=O)OCC)c(N)n2)cc1`, the inhibition is 87.4% (active). Regarding `COc1ccccc1C1CCN(C(=S)Nc2ccc(Br)cc2)CC1`, the inhibition is 26.5% (inactive).

Consider `OC(c1nc2ccccc2[nH]1)C(O)C(O)C(O)c1nc2ccccc2[nH]1` (stereo unspecified), for which the inhibition is 4.88% (inactive). On to `CC(=O)c1sc(NC(=O)c2ccc(C)cc2)nc1C`, for which the inhibition was -2.78% (inactive). The value for `O=C(Nc1cccn(Cc2ccccc2Cl)c1=O)NC1CCCCC1` was 26.3% (inactive); that for `CCCCC(=O)Nc1ccc(C(=O)Nc2cc(C(F)(F)F)ccc2Cl)cc1` was 94.3% (active); that for `COc1cc(C(F)(F)F)c(C(=O)N(C)c2ccc(Cl)cc2)cn1` was 13.6% (inactive). For the compound `Cc1cnc(NC(=O)Cn2cnc3c2c(=O)n(C)c(=O)n3C)s1`, the inhibition is -10.1% (inactive).

Consider `Cc1ccc(C2(C(F)(F)F)N=C3Sc4cc(C)cc(C)c4N3C(=O)N2)cc1` (stereo unspecified), for which the inhibition is 76.7% (active). On to `COc1ccccc1C1C2=C(COC2=O)Nc2cc3c(cc21)OCO3` (stereo unspecified), for which the inhibition was 23.1% (inactive). In the case of `O=C(NNC(=O)c1csc(-c2cccnc2)n1)Nc1ccc(Cl)cc1`, the inhibition was -32.3% (inactive). In the case of `Cc1cccc(OCC(=O)NC(=S)Nc2ccccc2N2CCOCC2)c1`, the inhibition was 47.7% (inactive). The value for `Cc1[nH]n(C)c(=O)c1N=Nc1ccc(S(C)(=O)=O)cc1` was 7.35% (inactive); that for `CC(Sc1nc2c([nH]c3ccccc32)c(=O)n1C)c1ccccc1` (stereo unspecified) was 94.8% (active); that for `O=C(COC(=O)c1n[nH]c2ccccc12)NCc1ccccc1` was 38.6% (inactive). As to `CCOC(=O)C1=C(C)N=C2c3ccccc3C(=O)C2C1c1ccc(Br)cc1` (stereo unspecified), the inhibition is 93.1% (active). `COc1cc2c(cc1OC)C(/C=C/c1ccco1)=NCC2`: the inhibition was 1.07% (inactive). For `Cc1cc(NC(=O)CSc2nc3ccccc3n2CC(C)C)no1`, the inhibition is -2.4% (inactive). On to `Nc1scc[n+]1Cc1cccc2cccnc12`, for which the inhibition was 12% (inactive). Regarding `CCN(CC)C(=O)CN(c1cccc([N+](=O)[O-])c1)S(=O)(=O)c1ccccc1`, the inhibition was 0.69% (inactive). Turning to `Cc1ccc(C(=O)C[n+]2cc(-c3ccccc3)n3c2CCCCC3)cc1`, the inhibition is -15.7% (inactive) and 24.3% (inactive). As for `Cc1cc(C)cc(C(=O)NC(=S)Nc2ccc3[nH]c(=O)[nH]c3c2)c1`, the inhibition was 81.3% (active). Take `Cc1ccc(NC(=O)C(=O)NCc2ccc(/C=N/NC(=O)c3c(C)nc4cc(C)ccn34)o2)cc1`: the inhibition was 78.9% (active).

In the case of `CNC(=O)C(NC(=O)c1ccccc1)=C(C)C`, the inhibition was 1.37% (inactive). Take `Cc1c(C(=O)N/N=C/c2ccccc2)[nH]c2c([N+](=O)[O-])cccc12`: the inhibition is 20% (inactive).

On to `CN1C(=O)/C(=C/c2ccc(C(=O)NC3CCCC3)cc2)Oc2ccccc21`, for which the inhibition was 101% (active). With `O=C(/C=C/c1ccc(Cl)cc1)Nc1ccc(S(=O)(=O)Nc2ncccn2)cc1`, the inhibition is 15.1% (inactive). The value for `CCCCCCCCn1c2c(c(=N)c3c1CCC3)CCCC2` was 75.5% (active); that for `O=C(CN1CCN(c2nc(-c3ccccc3)cs2)CC1)NCc1ccc2c(c1)OCO2` was 63.6% (inactive).

`Cc1nc(CNS(=O)(=O)c2cc([N+](=O)[O-])ccc2C)cs1`: the inhibition is 24.2% (inactive). Take `Cc1cc(C)c2[nH]c(=O)c(C(c3nnnn3Cc3ccc4c(c3)OCO4)N3CCCC3)cc2c1` (stereo unspecified): the inhibition was -5.25% (inactive). As for `O=C(CSc1nnc2n1CCCN2)c1ccccc1`, the inhibition is -11.1% (inactive). The value for `COc1cccc(Nc2nnc(SCC(=O)N3CC(=O)Nc4ccccc43)s2)c1` was -4.27% (inactive); that for `Cc1ccc(-c2ccnc3nc(Sc4ncc(C(F)(F)F)cc4Cl)nn23)cc1` was 81.4% (active). The value for `O=C(O)Cc1csc(NC(=O)CSc2nnnn2-c2ccc(O)cc2)n1` was -5.01% (inactive); that for `CC(C)(C)Oc1ncc(Br)c(OC(C)(C)C)n1` was 23.2% (inactive). `O=C(c1c(Cl)cccc1Cl)N1CCN(c2cccc3[nH]ccc23)CC1`: the inhibition was 12.1% (inactive). With `CC1=NOC(=O)/C1=C\c1ccccc1`, the inhibition was -18.4% (inactive). The value for `O=C(CN1CCCCCC1)Nc1ccc(Br)cc1Br` was 84.9% (active). The value for `O=C(NN1C(=O)C2C(C1=O)C1C=CC2C12CC2)c1ccccc1Cl` (stereo unspecified) was 3.92% (inactive). Consider `Cn1nc(C(F)(F)F)c(-c2ccc(F)cc2)c1NC(=O)CSCC(=O)O`, for which the inhibition is -1.35% (inactive). `Cc1cc(-c2n[nH]c(=S)n2/N=C/C(Br)=C/c2ccccc2)n[nH]1`: the inhibition is 106% (active). Take `O=C(NCC1CCCO1)c1cc(-c2ccccc2)nc2ccccc12` (stereo unspecified): the inhibition was 1.14% (inactive). In the case of `CCCn1c(C(O)c2ccc(OCC)cc2)nc2ccccc21` (stereo unspecified), the inhibition is 19% (inactive). In the case of `OC(CNCc1ccc2c(c1)OCO2)COc1ccccc1` (stereo unspecified), the inhibition was -20.3% (inactive). The value for `CCOc1ccc(NS(=O)(=O)c2ccc(C)c(C(N)=O)c2)cc1` was 16.6% (inactive). The value for `C/C(=N/NC(=O)CC(=O)N/N=C(\C)c1ccc([N+](=O)[O-])cc1)c1ccc([N+](=O)[O-])cc1` was -0.51% (inactive). For `O=C1/C(=C/c2coc3ccc(O)cc3c2=O)SC(=S)N1c1ccccc1`, the inhibition is -12.8% (inactive). Take `COC(=O)c1ccc(S(=O)(=O)NCc2ccccc2)n1C`: the inhibition is 15.6% (inactive). For the compound `Cc1ccc(NNC(=O)C2CCC2)cc1C`, the inhibition was 6.66% (inactive). `O=C(/C=C/c1ccccc1)N/C(=C/c1ccccc1)C(=O)Nc1ccccc1O`: the inhibition is -0.94% (inactive). The value for `Nn1c(SCc2ccccc2)nnc1C1CCCCC1` was -9.53% (inactive); that for `COC(=O)c1c(C)[nH]c(C(=O)/C=C/c2ccc(Cl)cc2)c1C` was 85% (active). In the case of `COc1cccc(/C=N/NC(=O)c2cccc([N+](=O)[O-])c2)c1OS(=O)(=O)c1ccc(C)cc1`, the inhibition is 0.84% (inactive). For `O=[N+]([O-])c1ccccc1NCc1ccccc1Cl`, the inhibition is 34.1% (inactive).

Take `Cc1ccc(C(=O)N(CN2CCCC2=O)c2ccc(F)cc2)cc1`: the inhibition was -13.1% (inactive).

On to `O=C(NCc1csc(-c2cccs2)n1)C1CC1`, for which the inhibition is 21.8% (inactive). In the case of `O=C(Nc1ccccc1N1CCN(c2ccccc2)CC1)c1cccc(F)c1`, the inhibition was 44.2% (inactive).

For the compound `CN1CCN(c2cc3c(cc2F)c(=O)c(C(=O)O)cn3CCF)CC1`, the inhibition was 2.99% (inactive). The value for `CCCCN1C(=O)/C(=C/C=C2/C=Cc3ccccc3N2CC)SC1=S` was 70.5% (active). The value for `C=CCC1(C#N)C(=S)NC(C)=C(C(=O)OCC)C1c1ccccc1` (stereo unspecified) was 8.99% (inactive); that for `C=C1CCN([C@H](C(=O)NCc2cc(OC)c(OC)c(OC)c2)C(C)C)S(=O)(=O)c2ccccc21` was -3.31% (inactive). Take `CN(Cc1nc(-c2cnccn2)no1)Cc1n[nH]c2c1CCCCC2`: the inhibition is 0.16% (inactive).

With `O=C(CCCN1C(=O)/C(=C/c2ccco2)SC1=S)Nc1ccccc1`, the inhibition was 32.2% (inactive). In the case of `C/C(=N\N)c1c(-c2ccccc2)c2cc(Br)ccc2[nH]c1=O`, the inhibition is -1.78% (inactive). Turning to `CCc1ccccc1N1CN(Cc2ccco2)CNC1=S`, the inhibition was -7.09% (inactive). For the compound `O=C(NCCc1ccccc1)Oc1ccc(Cl)cc1`, the inhibition was -12.7% (inactive). With `Fc1cccc2ncnc(OCc3ccccc3)c12`, the inhibition was -2.5% (inactive). Take `c1ccc(-c2ccnc3nc(-n4cccc4)nn23)cc1`: the inhibition was 7.91% (inactive). For the compound `COc1ccc(Nc2cc(Cl)ccc2C(=O)O)cn1`, the inhibition is 9.7% (inactive). For the compound `CC(C)Nc1ncnc2c1nnn2Cc1ccccc1`, the inhibition was 21.7% (inactive). `Cc1ccc(NC(=O)/C(=C/c2ccc([N+](=O)[O-])cc2)NC(=O)c2ccccc2)cc1`: the inhibition is 104% (active). The value for `CC(=O)N1CCN(C(=O)Nc2cccc(C(F)(F)F)c2)CC1` was 26.5% (inactive); that for `C=CCNC(=O)CSc1nc2scc(-c3ccco3)c2c(=O)n1CC=C` was -19.4% (inactive); that for `O=c1c2ccccc2cnn1Cc1n[nH]c(=S)n1-c1ccccc1F` was 5.73% (inactive). For the compound `CCN(c1ccccc1)S(=O)(=O)c1ccc(C(=O)Nc2nccs2)cc1`, the inhibition is 31.6% (inactive).

Consider `Cc1ccc(S(=O)(=O)N2CCN(S(=O)(=O)N3CCOCC3)CC2)cc1`, for which the inhibition was -15% (inactive). With `OC(CNCC1CCCO1)Cn1c2ccc(Br)cc2c2cc(Br)ccc21` (stereo unspecified), the inhibition is 108% (active). In the case of `O=C(CSc1nnc(SCc2ccc(F)cc2)s1)Nc1ccc(C(=O)O)cc1`, the inhibition was -8.93% (inactive).

Consider `COC(=O)[C@H](CC(C)C)NC(=O)N1CCCCC1C` (stereo partly specified), for which the inhibition was 16.1% (inactive). In the case of `Cc1cc(C)cc(N(CC(=O)NCC2CCCO2)S(=O)(=O)c2c(C)noc2C)c1` (stereo unspecified), the inhibition is 23.4% (inactive). The value for `CCOC(=O)CN(C)S(=O)(=O)c1ccc(-c2cc(C(=O)OC)sc2C(F)(F)F)cc1` was -2.09% (inactive); that for `CCN(CC)CCCN=Cc1c(O)n(-c2ccc(C)cc2)c(=O)c2ccccc12` was 6.14% (inactive); that for `CCOC(=O)Cc1cc(=O)[nH]c(/N=C(\N)Nc2ccc(OC)cc2)n1` was -6.01% (inactive). Consider `Cc1cccc(C2C3=C(CCCC3=O)N=C3c4ccccc4C(=O)C32)c1` (stereo unspecified), for which the inhibition is 19.4% (inactive). For `COc1ccc(OC)c(/C=N/NC(=O)CSc2nnc(C)n2-c2ccccc2)c1`, the inhibition is -5.53% (inactive). For `Cc1c(NC(=O)C(=O)N/N=C/c2cccs2)c(=O)n(-c2ccccc2)n1C`, the inhibition was 9.69% (inactive). `C=C(C)COc1ccc(-c2nc(N)ncc2-c2ccccc2OC)c(O)c1`: the inhibition was 7.39% (inactive).

For `CCCc1ccc(OCc2ccc(C(=O)N/N=C/c3cccc([N+](=O)[O-])c3)o2)c(OC)c1`, the inhibition is 85.8% (active). `COC(C[C@@H](O)[C@H](C)[C@H](O)COCc1ccccc1)OC`: the inhibition is 0.72% (inactive). The value for `CC1(C)C=C2[C@H]3CC[C@@H]4[C@@]5(C)CCC(=O)C(C)(C)[C@@H]5CC[C@@]4(C)[C@]3(C)CC[C@@]2(C(=O)O)CC1` was 95% (active).

As usually defined, the inhibition is the change of the read-out against control, counted positive when it falls.
